Assay results as given in PubChem BioAssay AID624354 (Sanford-Burnham Center for Chemical Genomics, 2012).
Values joined by “and” are separate entries in the source; they are usually repeats but may differ in a detail not shown here. Equal values may be shown once. Hit rate of the full screen: of about 360,000 compounds, about 3,800 (1.1%) were called active. This is one part of a sample in which actives are shown more often than they occur. Unmarked numbers belong to inactive results.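 Rule for the calls: active = compounds causing at least 50% loss of cell viability in the single-dose screen, relative to plate controls; inactive = the rest.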

Test: viability loss with TRAIL in NB7+C8 cells, primary screen, TRAIL sensitizer project, cell-based, ATPlite luminescence (AID 624354)
Conditions: at 10 µM, stronger effect = higher value

| SMILES | inhibition (viability loss, TRAIL sensitization) |
| --- | --- |
| COc1ccc(-n2nnnc2SCC(=O)c2ccc(OC)c(OC)c2)cc1 | -16.3% |
| O=C(CC(O)(C(F)(F)F)C(F)(F)F)Nc1ccc(Cl)c(Cl)c1 | 62.6% (active) |
| Brc1ccc(-c2csc(N/N=C/c3cccnc3)n2)cc1 | 2.52% |
| C=CC(COCc1ccccc1)N(CC(=O)OC)S(=O)(=O)c1cc(Br)ccc1OC (stereo not given) | 2.56% |
| CCN1CCC2(CCN(Cc3cn[nH]c3-c3ccc(OC)c(F)c3)C2)C1 (stereo not given) | -3.56% |
| Fc1ccc(/C=N/Nc2nc(-c3cccnc3)nc3ccccc23)cc1 | 50.2% (active) |
| Cn1c(CC(=O)NNC(=O)c2ccccc2F)nc2ccccc21 | 11.4% |
| O=C(NC(Cc1ccc(O)cc1)C(=O)O)/C(=C/c1ccccc1)NC(=O)c1ccccc1 (stereo not given) | -22.8% |
| CSc1ncccc1C(=O)Nc1nc2ccc(F)cc2s1 | 10.7% |
| COc1ccc2nc(-c3ccccn3)ccc2c1 | 80.3% (active) |
| Cc1ccc(CN2CC(N3CCC(Cc4ccccc4)CC3)CS2(=O)=O)cc1 (stereo not given) | -13.4% |
| Cn1c(-c2ccco2)nc2cc3ccccc3cc21 | 89.4% (active) |
| N#CCCN(C(=O)Nc1ccc(Cl)c(Cl)c1)C1CCCCC1 | 7.87% |
| O=C(CN1C(=O)c2cccnc2Oc2ccc(Cl)cc21)Nc1ccc(F)cc1 | 4.45% |
| Cc1ccc(C)c(S(=O)(=O)N2CCN(c3ncnc4sccc34)CC2)c1 | 66.5% (active) |
| O=C1C2C3C=CC(C4CC34)C2C(=O)N1c1nccs1 (stereo not given) | -2% |
| NC(=O)c1c(NC(=O)c2ccccc2)sc2c1CCCC2 | 53.3% (active) |
| O=C(COC(=O)c1ccc(O)cc1O)c1ccc2c(c1)OCCO2 | 0.773% |
| O=C(c1ccc(F)cc1)n1c(=S)nc2ccccn21 | 83% (active) |
| Cn1c(NN)nc2sc3c(c2c1=O)CCC3 | -10.7% |
| COCCn1c(SCC(=O)c2[nH]c(C)c(C(C)=O)c2C)nc2ccccc2c1=O | -10% |
| NC(=O)COc1ccc(/C=N/NC(=O)C2CCCN2S(=O)(=O)c2ccc(Cl)cc2)cc1 (stereo not given) | -8.47% |
| CN(C(=O)CSc1cccc[n+]1[O-])C1CCCCC1 | 9.54% |

| SMILES | inhibition (viability loss, TRAIL sensitization) |
| --- | --- |
| COc1cc(Nc2nc3ccc(Cl)cc3n3cnnc23)cc(OC)c1OC | 6.53% |
| O=C(Nc1ccc(Cl)cn1)c1ccc2c(c1)OCCO2 | 64% (active) |
| O=C(c1ccc(F)cc1)N1CCC(n2nnc3ccccc32)CC1 | -1.41% |
| COc1cc(C(=O)N(C)Cc2cccc(OC)c2OC)ccc1OCC(=O)Nc1cccc(C(F)(F)F)c1 | 28.6% |
| O=C(N/N=C/c1cc([N+](=O)[O-])ccc1O)/C(=C\c1cccs1)NC(=O)c1ccccc1 | 41.5% |
| C=CCc1c(C)nc2cc(-c3ccccc3)[nH]n2c1=O | 30.8% |
| CC(=O)CSc1nnc(CSc2ncccn2)n1C1CCCCC1 | -3.63% |
| CNc1cncc(-c2cccc(C(=O)N3CCOCC3)c2)n1 | -18.4% |
| CCOC(=O)c1c(Cc2ccc(Cl)cc2)c[nH]c1C | -5.16% |
| CC(=O)C[C@H](O)CC(=O)[C@@H]1OC(=O)[C@@H](C)C/C=C\Cc2ccccc21 | -3.79% |
| COc1ccc(C(=O)CCC(=O)Nc2cccnc2)c(OC)c1 | 7.09% |
| COc1ccc([C@H]2CC(=O)C[C@@H](CCn3cc(CC4CCCC4)nn3)O2)cc1 | 6.31% |
| COc1ccc(C(=O)OCC(=O)c2ccc(C)c(S(=O)(=O)N3CCOCC3)c2)cc1OC | 18.4% |
| Cc1ccc(C(=O)COC(=O)c2cccc(N3C(=O)c4c(C)nc5ccccc5c4C3=O)c2)cc1C | 60.1% (active) |
| O=c1c(-c2ccc(Cl)cc2)[n+]([O-])c2ccccc2n1OCc1nc2ccccc2[nH]1 | -24.1% |
| CCc1nc2ccc(C(=O)N3CCN(c4cccc(Cl)c4)CC3)cc2nc1CC | 1.3% |
| O=C(CN1C(=O)NC2(CCOc3ccccc32)C1=O)Nc1cccc([N+](=O)[O-])c1 (stereo not given) | -2.91% |
| Cc1cccc(CS(=O)(=O)c2ncc(Cl)c(C(=O)Nc3ccc(F)cc3)n2)c1 | 36% |
| O=C1C[C@@H]2c3c(cccc3CN1Cc1ccccc1)C[C@@H](O)[C@H]2O | -11.3% |
| COc1ccc(OC)c(/C=N/NC(=O)c2ccc[n+](CC(=O)c3ccccc3)c2)c1 | -13.4% |
| CC(=O)c1sc(N)nc1C | -3.29% and -3.98% |
| Cc1cccc(NC(=O)/C=C/c2ccc3c(c2)OCO3)n1 | 79.8% (active) |
| CC(C)Cn1c(N)c(C(=O)COC(=O)CN2C(=O)C3CC=CCC3C2=O)c(=O)n(C)c1=O (stereo not given) | 13.4% |

| SMILES | inhibition (viability loss, TRAIL sensitization) |
| --- | --- |
| CCN(CC(=O)Nc1c(F)cccc1F)C(=O)C1CCC1 | -2.6% |
| N#CCCn1ncc2ccccc21 | -30.7% |
| CN(C)c1nc(N)nc(CSc2nnnn2-c2cccc3ccccc23)n1 | 40.6% |
| C[C@H]1NS(=O)(=O)c2cc(Cl)ccc2O[C@@H]1c1ccccc1 | 11.6% |
| Cc1nnc(SC(C(=O)Nc2cc(Cl)cc(Cl)c2)c2ccccc2)[nH]c1=O (stereo not given) | -3.74% |
| Cc1ccc(S(=O)(=O)NCC2CCC(C(=O)N3CCOCC3)CC2)cc1 (stereo not given) | -6.3% |
| CC(=O)Nc1ccc2nc(NC(=O)CS(=O)(=O)c3ccc(F)cc3)sc2c1 | -11.1% |
| Cc1ccccc1CS(=O)(=O)CC1(O)CCN(C(=O)c2cccc(C(F)(F)F)c2)CC1 | 8.2% |
| O=C(NNS(=O)(=O)c1ccc([N+](=O)[O-])cc1)C1CCCCC1 | -2.99% |
| Cc1ccc(C(=O)Nc2ccn(C)n2)cc1 | 14.4% |
| C=CCN(CC=C)C(=O)COC(=O)c1n[nH]c2ccccc12 | 9.77% |
| CCOC(=O)c1sc(NC(=O)CSc2nc(O)c(Cc3ccccc3)c(=O)[nH]2)nc1C | -1.62% |
| C[C@@H](Nc1nc(-c2ccccc2)nc2c1oc1ccccc12)C(=O)O | -9.15% |
| O=c1c2cc(-c3ccccc3)sc2nc2n1N=C(c1cccs1)CS2 | 56.6% (active) |
| Cc1ccc(NC(=O)CSCC(=O)N2CCOCC2)cc1 | -10.5% |
| Cc1cccc(/C(N)=N/OC(=O)c2ccccc2Cl)c1 | 60.5% (active) |
| Cc1cc(OC(=O)c2ccccc2Cl)ccc1N1C(=O)CCC1=O | 7.7% |
| Cc1cc(C)cc(OCc2nnc(SCC(=O)OC3CCCCC3)o2)c1 | -14.3% |
| Cc1nc2ccccc2c(C)c1C(=O)c1ccc(F)cc1 | 2.13% |
| CC(=O)N1c2ccc(S(=O)(=O)N3CCCC(C(=O)NCc4ccc(Cl)cc4)C3)cc2CC1C (stereo not given) | 15.2% |
| COCCN(C(=O)c1ccco1)c1nnc(-c2ccc(OC)cc2)s1 | 15.7% |
| Brc1ccc(C2CC(c3ccccc3)=Nc3ccccc3N2)cc1 (stereo not given) | 24.3% |
| CN(C(=O)CSc1nnc(-c2ccc3c(c2)OCO3)o1)C1CCS(=O)(=O)C1 (stereo not given) | -7.74% |

| SMILES | inhibition (viability loss, TRAIL sensitization) |
| --- | --- |
| Cc1noc(C)c1NC(=O)N(C)C[C@@H]1Oc2cc(Br)ccc2S(=O)(=O)N([C@@H](C)CO)C[C@H]1C | 8.07% |
| Cc1ccccc1S(=O)(=O)N1[C@@H](c2cccc(Cl)c2)C(C(=O)O)=CC[C@H]1c1ccc(Cl)cc1 | 15.5% |
| N#Cc1ccc(OCc2nnc(-c3ccc([N+](=O)[O-])cc3)o2)cc1 | -1.32% |
| COc1cc(SC)ccc1C(=O)Nc1cc(C)ccn1 | 67.3% (active) |
| Cc1ccc(NC(=O)c2oc3ccccc3c2C)c([N+](=O)[O-])c1 | 3.18% |
| Cc1nc2cc(NCc3cccs3)ccc2n1C | 2.96% |
| COC(=O)Cc1[nH]n(-c2nc3ccccc3s2)c(=O)c1C(C)=Nc1ccc(OC)cc1 | 61.1% (active) |
| CCN(CC)CCN(C)C(c1ccnc2ccccc12)c1nnnn1-c1ccc2c(c1)OCCO2 (stereo not given) | -12.3% |
| O=c1c2c(nc3cc(-c4cccc(Cl)c4)[nH]n13)CCCC2 | 63.1% (active) |
| COc1cc(NC(=O)c2[nH]cnc2C(N)=O)cc(C(=O)Nc2cccc(C(F)(F)F)c2)c1 | 86% (active) |
| C=CCn1cc(Cl)cc(C(=O)Nc2ccccc2)c1=O | 6.15% |
| O=C(NCCc1ccccn1)c1nc(Cn2cc([N+](=O)[O-])cn2)no1 | 2.01% |
| O=C(C(=O)N1CCC(c2ccccc2)CC1)c1ccccc1 | -9.02% |
| O=C(NCCc1ccccn1)c1cc(-c2ccc(Cl)cc2)nc2ccccc12 | 7.97% |
| Cc1nc2nc[nH]n2c(=O)c1NC(=O)c1cccc(OCC(C)C)c1 | -7.44% |
| CN(C)C(=O)CCc1ccc2c3c([nH]c2c1)[C@]1(CCc2ccccc2)[C@@H](C(=O)N2CCCCC2)C[C@H](CC(=O)NCCC2=CCCCC2)C(=O)N1CC3 | 13.2% |
| Cc1ccc(S(=O)(=O)N2CCC3(CC2)OCCO3)c(C)c1 | 1.61% |
| O=C(N/N=C/C=C/c1ccco1)c1cccs1 | -0.972% |
| CCCNC(=O)c1cc(C2CCCCN2C(=O)OC)on1 (stereo not given) | -21.1% |
| CC(C)Oc1ccc(/C=C(\NC(=O)/C=C/c2ccco2)C(=O)NCCc2nc3ccccc3[nH]2)cc1 | -11.3% |
| Cc1ccc(-c2cc(C(=O)N/N=C/C=C/c3ccccc3)n[nH]2)o1 | 0.486% |
